# Source: PubChem BioAssay AID463173 (ICCB-Longwood Screening Facility, Harvard Medical School, 2010)
# In all, about 52,000 compounds went through this assay and about 4,300 (8.3%) were called active. The entries come from a sample that favours actives as a whole. Unmarked numbers belong to inactive results. No stated cut-off is given here; in the data, active means survival mostly below about 52% (no sharp cut-off); inactive means mostly above about 56%.
# Tested on: DeltatarO mutant
# Experiment: S. aureus survival, RN4220 and DeltatarO strains – OD600, teichoic acid synthesis inhibitors, primary screen (AID 463173)
# Conditions: S. aureus RN4220 wild type/DeltatarO growth, OD600, 18 h, stronger effect = lower value, screened at 18.75 µg/mL (by protocol)
row,SMILES,survival
1,Cc1c[n+](CC(=O)c2ccccc2)c(C)cn1,101%
2,Cn1ccnc1SCC(=O)Nc1cc(Cl)ccc1Cl,68%
3,COc1ccc(C)cc1NS(=O)(=O)c1cc2c3c(c1)CC(=O)N3CCC2,105%
4,CCOC(=O)c1ccc(-n2c(CCC(=O)O)ccc2-c2ccc(Br)cc2)cc1,19% (active)
5,CC(C)CCn1c(=O)c2sccc2n2c(CCCC(=O)NC(C)c3ccccc3)nnc12 (configuration not stated),88%
6,Cc1ccnc(NC(c2cccc(O)c2)c2ccc3ccc(C)nc3c2O)c1 (configuration not stated),68%
7,COc1ccc(OC)c(C2c3c(-c4ccc(Br)cc4)n[nH]c3C(=O)N2c2ccc(Cl)cc2)c1 (configuration not stated),89%
8,Cc1ccc2[nH]c(=O)c(CN(Cc3nnnn3CCc3ccccc3)C3CCCC3)cc2c1,91%
9,CCOc1ccc(-n2c(=O)c3c(C)c(C)sc3n(CC(=O)N(CC)Cc3ccccc3)c2=O)cc1,45% (active)
10,COc1ccc(NC(=O)c2cc3c(s2)-c2c(C)cccc2OC3)c(OC)c1,51% (active)
11,Cc1ccc(C(=O)CSc2nc(-c3ccccc3)nc3c2CCCC3)cc1,36% (active)
12,COc1ccc(-c2onc(C)c2C)cc1S(=O)(=O)NC1CCCCC1,72%
13,COc1ccc(CCNC(=O)c2nc(SCc3ccccc3F)ncc2Cl)cc1OC,64%
14,CCC(Sc1nc2nccnc2c(=O)n1Cc1ccc(F)cc1)C(=O)NC1CCCCC1 (configuration not stated),42% (active)
15,CC1CCC(NC(=O)c2cc3c(Cl)nc4ccccc4c3s2)CC1 (configuration not stated),87%
16,COC(=O)c1ccc(C2c3c(oc4ccccc4c3=O)C(=O)N2c2nc(C)c(C(=O)OC)s2)cc1 (configuration not stated),71%
17,O=C(c1cc2ccccc2oc1=O)N1CCN(c2ccc(Cl)cc2)CC1,66%
18,Cc1cc(C)c2c(n1)nn1c(C)c(CCC(=O)NCc3ccc(Cl)cc3)c(C)nc21,80%
19,Cc1ccc(CNC(=O)c2nnn(Cc3ccc(F)cc3)c2N)cc1,91%
20,Cc1ccc(-n2c(=O)c3ccc(C(=O)NCc4ccccc4Cl)cc3n(CC(=O)Nc3ccc(C)cc3C)c2=O)cc1,79%
21,CCN(C(=O)c1cc2c(s1)-c1c(C)cccc1OC2)c1ccccc1F,97%
22,CCS(=O)(=O)N1CCc2cc(C(=O)Nc3cccc(C(C)=O)c3)ccc21,50%
23,COc1cc(NC(=O)c2cc3nc(-c4ccc(C)cc4)cc(C(F)(F)F)n3n2)cc(OC)c1OC,41% (active)
24,Fc1ccc(-c2cn3cc(Cc4ccccc4)sc3n2)cc1,81%

row,SMILES,survival
1,CCN1CCN(c2cc(C)c3cc(NC(=O)c4cc(OC)cc(OC)c4)ccc3n2)CC1,47% (active)
2,COc1ccc(-c2noc(CN(C(=O)COc3cc(C)c(Br)c(C)c3)C(C)C)n2)cc1,31% (active)
3,Cn1c(=O)c2c(nc(SCC(=O)Nc3ccc(F)cc3F)n2Cc2ccccc2)n(C)c1=O,135%
4,Cc1ccccc1OCc1ccc(-c2nc(C#N)c(N3CCCCC3)o2)o1,99%
5,CN(C)C(=O)c1ccc(S(=O)(=O)NCc2ccccc2Cl)s1,94%
6,Cc1c(C(=O)NCc2ccc(Cl)cc2)sc2nc3n(c(=O)c12)CCCC3,95%
7,CC(=O)Nc1ccc(NC(=O)c2cc(-c3cccs3)on2)cc1,78%
8,O=c1[nH]c(SCc2ccccc2)nc2c1CCCC2,57%
9,CCc1ccc(S(=O)(=O)c2nnn3c2nc(Nc2cc(OC)cc(OC)c2)c2cc(Cl)ccc23)cc1,102%
10,COc1cc(C(=O)OCc2cc(=O)n3ccsc3n2)cc(OC)c1OC,-2% (active)
11,COc1ccc(-c2nc3c(C#N)c[nH]n3c2NC2CCCC2)cc1,56%
12,O=C(c1ccc(F)cc1)n1nc(-c2cccnc2)nc1NCc1ccc(F)cc1,73%
13,COc1cccc(-c2noc(C3CCCN(S(=O)(=O)c4ccccc4F)C3)n2)c1 (configuration not stated),65%
14,O=C(O)CCSc1nnnn1-c1ccccc1,73%
15,CCc1ccccc1NC(=O)Cn1ccn(-c2cc(C)cc(C)c2)c(=O)c1=O,67%
16,CCOC(=O)c1c(S(=O)(=O)NCC(=O)Nc2ccc(C)c(N(C)C)c2)c(C)n(C)c1C,79%
17,CCOc1ccc(NC(=O)CCc2c(C)nc3cc(-c4ccccc4OC)nn3c2C)cc1,53% (active)
18,CCCc1nc2ccccc2n2c(-c3cccc(C)c3)c3c(=O)n(C)c(=O)n(C)c3c12,67%
19,Cc1ccc(CCNC(=O)Cn2nc(C)c3c(C)n(-c4ccc(C)cc4)nc3c2=O)cc1,79%
20,CCOc1ccc(C2=NC(c3cccs3)=Nc3ccc(CC)cc3N2)cc1OCC,77%
21,COc1cccc(CNC(=O)Cn2nc(N3CCN(c4ccccc4OC)CC3)ccc2=O)c1,86%
22,CC1CCc2nc3ncn(Cc4cccc(F)c4)c(=O)c3cc2C1 (configuration not stated),102%
23,O=C(CN1C(=O)COc2ccc(S(=O)(=O)N3CCCCCC3)cc21)N1CCN(c2cccc(C(F)(F)F)c2)CC1,61% (active)
